The structures appear in SMILES notation. Hit rate of the full screen: of about 400,000 compounds, about 2,100 (0.53%) were called active. Roughly 14% stayed inconclusive and do not appear here. No rule for the calls is given here. The full list was thinned out, with actives kept by preference.

Ataxin-2 (Homo sapiens), sequence (Q99700 whole entry): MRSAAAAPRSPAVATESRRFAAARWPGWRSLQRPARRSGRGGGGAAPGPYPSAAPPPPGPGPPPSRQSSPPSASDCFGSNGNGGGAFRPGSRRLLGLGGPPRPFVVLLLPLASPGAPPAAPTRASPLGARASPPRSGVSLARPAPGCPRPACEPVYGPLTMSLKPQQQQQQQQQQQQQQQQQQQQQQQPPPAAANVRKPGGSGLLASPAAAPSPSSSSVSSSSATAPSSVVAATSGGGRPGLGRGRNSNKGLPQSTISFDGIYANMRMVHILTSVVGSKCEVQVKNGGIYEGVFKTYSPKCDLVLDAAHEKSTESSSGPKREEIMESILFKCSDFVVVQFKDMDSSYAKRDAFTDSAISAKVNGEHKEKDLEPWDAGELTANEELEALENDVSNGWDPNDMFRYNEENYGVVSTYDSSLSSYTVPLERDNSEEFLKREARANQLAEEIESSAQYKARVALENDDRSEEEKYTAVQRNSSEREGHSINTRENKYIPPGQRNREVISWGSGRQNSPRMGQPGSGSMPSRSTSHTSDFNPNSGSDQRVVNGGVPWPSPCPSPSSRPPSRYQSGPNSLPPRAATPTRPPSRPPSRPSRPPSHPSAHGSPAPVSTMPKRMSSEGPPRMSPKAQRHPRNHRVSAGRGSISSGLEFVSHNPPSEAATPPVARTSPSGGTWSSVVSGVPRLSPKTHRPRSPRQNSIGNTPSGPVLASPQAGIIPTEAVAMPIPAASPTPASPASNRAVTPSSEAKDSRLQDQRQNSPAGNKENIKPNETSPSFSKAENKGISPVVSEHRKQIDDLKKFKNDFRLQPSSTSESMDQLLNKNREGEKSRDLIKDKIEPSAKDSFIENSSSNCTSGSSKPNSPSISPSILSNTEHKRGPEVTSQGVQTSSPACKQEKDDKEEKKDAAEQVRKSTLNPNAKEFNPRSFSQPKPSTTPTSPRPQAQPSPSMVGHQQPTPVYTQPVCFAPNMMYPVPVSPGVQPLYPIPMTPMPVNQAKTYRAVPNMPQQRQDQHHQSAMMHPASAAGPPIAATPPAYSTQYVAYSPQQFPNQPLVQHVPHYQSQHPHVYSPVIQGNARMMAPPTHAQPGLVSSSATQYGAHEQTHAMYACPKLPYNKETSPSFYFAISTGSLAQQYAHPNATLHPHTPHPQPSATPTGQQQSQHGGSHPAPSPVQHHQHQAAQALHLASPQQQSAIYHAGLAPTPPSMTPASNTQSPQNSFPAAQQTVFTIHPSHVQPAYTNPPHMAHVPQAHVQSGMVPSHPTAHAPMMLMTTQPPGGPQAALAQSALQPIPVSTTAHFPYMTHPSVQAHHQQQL

The assay addresses Ataxin-2 (Homo sapiens) (UniProt Q99700). Kind of assay: qHTS for Inhibitors of ATXN expression. The assay is classed as functional. For orientation: Quantitative high-throughput screening tests each substance at several concentrations.
Take `Cc1ccc(S(=O)(=O)Nc2cc(C)c(O)c(Sc3nnc(C)[nH]3)c2)cc1`: the Potency entry is “inactive”.
The value for `COCCNC(=O)c1c(N)n(CCCn2ccnc2)c2nc3ccccc3nc12` was “inactive”.
The value for `O=C(NNC(=O)c1cc2cc(Br)ccc2oc1=O)c1ccc(O)cc1O` was “inactive”; that for `COc1ccccc1C1C=C(c2ccc(F)cc2)Nc2nc(-c3ccc(Cl)cc3)nn21` (configuration not stated) was “inactive”.
As to `c1ccc(N/N=C(\Cc2ncc[nH]2)c2ccccc2)cc1`, the Potency result was “inactive”.
`CC(=O)Nc1ccc(S(=O)(=O)[N-]c2nc3ccccc3nc2-[n+]2ccc(NC(=O)c3ccccc3)cc2)cc1`: the Potency entry was “inactive”.
Regarding `CC1CCCC(NC(=O)c2ccc3c(SCC(=O)O)c4c(nc3c2)CCC4)C1C` (configuration not stated), the Potency result is “inactive”.
Turning to `CN(C)/C=N/c1nc2ccccc2nc1N1CCCC1`, the Potency result was “inactive”.
On to `CCN(CC)C(=O)CSc1nc(-c2ccccc2)ccc1C#N`, for which the Potency entry was “inactive”.
Regarding `CCOC(=O)c1ccc(Nc2cnc3ccccc3n2)cc1`, the Potency result was “inactive”.
The same measure for `CC(C)CN(C(=O)CN1CCCCCC1)c1c(N)n(CC(C)C)c(=O)[nH]c1=O`: “inactive”; for `O=C1/C(=C/c2cccc(F)c2)Oc2cc(O)ccc21`: “inactive”; for `[N-]=[N+]=CC(=O)CNC(=O)[C@@H](Cc1ccccc1)N1C(=O)c2ccccc2C1=O`: 20 µM (active).
As to `O=C1/C(=C\NCc2ccccn2)c2ccccc2C(=O)N1c1ccccc1Cl`, the Potency entry was “inactive”.
For the compound `Nc1c(C(=O)N/N=C/c2cccnc2)oc2nc(-c3ccccc3)cc(-c3ccco3)c12`, the Potency result was “inactive”.
In the case of `O=C1/C(=C\Nn2cnnc2)c2ccccc2C(=O)N1c1ccccc1F`, the Potency result is “inactive”.
For `CC(C)(C)OC(=O)NCc1ccc(NC(=O)c2[nH]cnc2C(=O)N[C@@H](Cc2ccccc2)C(=O)OCc2ccccc2)cc1`, the Potency is 35.5 µM (active).
For `CSc1nn(Cc2ccc(Br)cc2)c(N(C(C)=O)C(C)=O)c1S(=O)(=O)c1ccccc1`, the Potency is 28.2 µM (active).
Consider `O=C(Oc1ccc2ccc(=O)oc2c1)c1cccs1`, for which the Potency result is “inactive”.
As for `Cc1sc2ncn(CC(=O)NCCCC(=O)N3CCN(Cc4ccc5c(c4)OCO5)CC3)c(=O)c2c1C`, the Potency entry is “inactive”.
The same measure for `NS(=O)(=O)c1ccc(N2N=C(c3ccc(Br)cc3)CC2c2ccc(F)cc2)cc1` (configuration not stated): “inactive”.
Regarding `COC(=O)c1ccc(C(=O)OC)c(NC(=O)Cc2cccs2)c1`, the Potency entry was “inactive”.
The value for `CC(C)(C)c1ccc(/C=C2\Oc3c(ccc(O)c3CN3CCN(CCO)CC3)C2=O)cc1` was “inactive”; that for `Cc1nc(-c2ccc(S(=O)(=O)Nc3cc(S(=O)(=O)N(C)C)ccc3C)s2)cs1` was “inactive”.
The value for `N#Cc1c(NC(=O)/C=C/C(=O)O)sc2c1CCN(Cc1ccccc1)C2` was “inactive”; that for `N#Cc1c(N)n(CCNC(=O)c2cccs2)c2nc3ccccc3nc12` was “inactive”; that for `COc1ccc(NC(=O)c2c(NCc3cccc(F)c3)sc3c2CCC3)c(OC)c1` was 25.1 µM (active).
On to `COc1ccc(-c2nc(NC(=O)c3ccc(OCC(=O)Nc4ccc(F)cc4)c(OC)c3)sc2C)cc1`, for which the Potency is 11.2 µM (active).
With `O=c1c2nccnc2[nH]c(=S)n1Cc1ccccc1Cl`, the Potency result is “inactive”.
Consider `CCCO/C(O)=C1\C(C)=NC2=C(C(=O)CC(C)(C)C2)C1c1cccnc1` (configuration not stated), for which the Potency result is “inactive”.
Take `COC(=O)c1ccc(COc2ccccc2OC)o1`: the Potency result is “inactive”.
The value for `Cc1cc(C(=O)N/N=C/c2cn(C)nc2C)c2ccccc2n1` was “inactive”; that for `O=C(CSc1ccccc1)N1CCN(C(=O)c2ccco2)CC1` was “inactive”.
As to `CC(Oc1ccccc1Cl)C(=O)N(Cc1cccs1)C1CCS(=O)(=O)C1` (configuration not stated), the Potency result is “inactive”.
Turning to `O=C(CN1C(=O)NC2(CCCCC2)C1=O)Oc1ccc2ccc(=O)oc2c1`, the Potency result is “inactive”.
Consider `CC1CC(C)CN(C(=O)CCc2ccccc2)C1` (configuration not stated), for which the Potency entry was “inactive”.
As to `Cc1ccc(S(=O)(=O)N(C)C)cc1-n1c(SCC(=O)N(C)C)nc2ccccc2c1=O`, the Potency result was “inactive”.
Take `CCOc1ccccc1N(C)C(=O)c1cc2c(=O)n(CC)c3ccccc3c2s1`: the Potency was 39.8 µM (active).
Consider `CCN1CCN(c2cc(-c3ccccc3)nc3cc(-c4cccc(F)c4)nn23)CC1`, for which the Potency was 17.8 µM (active).
The same measure for `Cc1csc(NC(=O)c2cc(O)nc3ccc(S(=O)(=O)N4CCOCC4)cc23)n1`: “inactive”; for `NNC(=O)c1oc2nc(-c3ccc(Cl)cc3)cc(-c3ccccc3)c2c1N`: “inactive”; for `O=C(Cn1c(=O)c(=O)n(Cc2ccccc2)c2ccc(Cl)cc21)NCC1CCCO1` (configuration not stated): “inactive”.
As for `CCOC(=O)c1c(NC(=O)Nc2ccc(C)cc2)sc2c1CCN(C)C2`, the Potency result is “inactive”.
Regarding `COc1ccccc1-c1sc2ccccc2c1-c1ccc(OCCN2CCCCC2)cc1`, the Potency was 35.5 µM (active).
The value for `O=C(/C=C/c1cc(Br)ccc1O)c1ccco1` was 39.8 µM (active); that for `Cc1cc(C)c(OCCN2CCOCC2)c(Cl)c1` was “inactive”.
Regarding `O=C(Nc1ccccc1)Nc1sccc1-c1nc2ccccc2s1`, the Potency result was “inactive”.
Regarding `COc1ccc(OC)c(S(=O)(=O)Nc2ccc3c(c2)OCCO3)c1`, the Potency result is “inactive”.
Take `COC(=O)C1=CN(Cc2ccccc2)C=C(C(=O)OC)C1c1cc(F)ccc1F`: the Potency entry is “inactive”.
For `Cc1cc(Cl)ccc1OCC(=O)OCC(=O)Nc1cccnc1Cl`, the Potency entry was “inactive”.
The value for `COc1ccc2cc(/C=N/NC(=O)CN(c3ccccc3C)S(=O)(=O)c3ccccc3)c(Cl)nc2c1` was “inactive”.
As for `CC1=CN2C(=N)/C(=C/c3ccc([N+](=O)[O-])o3)C(=O)N=C2S1`, the Potency was 28.2 µM (active).
Regarding `O=C(/C=C\Nc1ccccc1Br)c1ccc2c(c1)OCO2`, the Potency result was “inactive”.
The value for `COc1ccc2noc3c2c1C(=O)c1ccccc1-3` was 39.8 µM (active).
As for `C=Cn1cc[n+](CC(=O)c2ccc(Br)cc2)c1`, the Potency entry was “inactive”.
Turning to `Cc1cc(C)cc(NC(=O)Nc2ccccc2N2CCCCC2)c1`, the Potency entry was “inactive”.
The same measure for `COc1ccc2nc(C)cc(N/N=C/c3ccccc3)c2c1`: 31.6 µM (active); for `O=C(O)c1cccc(Nc2nc(-c3cc4ccccc4oc3=O)cs2)c1`: “inactive”.
The value for `COc1ccc(CCC(=O)OCC(=O)Nc2c(C)n(C)n(-c3ccccc3)c2=O)cc1` was “inactive”; that for `Cc1ccc(-c2[nH]ncc2/C=N/n2c(COc3ccccc3)nc3ccccc3c2=O)cc1` was 39.8 µM (active).
As to `CC1=CC(=O)C(Sc2ccc(C)cc2)=CC1=O`, the Potency result was “inactive”.
Turning to `Cc1cc(N(CCO)CCO)ccc1C(c1ccc(N(CCO)CCO)cc1C)c1ccccc1Cl`, the Potency is 39.8 µM (active).
In the case of `CCOC(=O)c1c(NC(=O)C2=C(C)N=C(S)NC2c2ccc(C)cc2)sc(C)c1C` (configuration not stated), the Potency result is “inactive”.
Consider `CC(NC1=NS(=O)(=O)c2ccccc21)C(=O)Nc1ccc(F)cc1Cl` (configuration not stated), for which the Potency entry is “inactive”.
For the compound `COc1cccc(NC(=O)/C(C#N)=C/c2ccc(-c3ccc(C)cc3)o2)c1`, the Potency entry is “inactive”.
In the case of `S=C(NCCCN1CCOCC1)N1CCN(c2nc(-c3ccc(Cl)cc3)cs2)CC1`, the Potency is 31.6 µM (active).
For `C[C@@H]1CN([C@@H](C)CO)S(=O)(=O)c2ccc(Br)cc2O[C@H]1CN(C)C(=O)Nc1ccc(C(F)(F)F)cc1`, the Potency is 35.5 µM (active).
As to `CCc1nnc(NC(=O)c2nc(S(=O)(=O)Cc3ccc(C)cc3)ncc2Cl)s1`, the Potency was 31.6 µM (active).
The same measure for `COc1ccc(O)c(/C=N/NC(=O)CCC(=O)Nc2ccc(F)cc2)c1`: “inactive”; for `CC(Sc1nnc(-c2cccnc2)o1)C(=O)NC1CCCCC1` (configuration not stated): “inactive”; for `Cc1ccc(C2(c3ccc(C)cc3)NC(=O)N(CC(=O)NCCCN3CCCC3=O)C2=O)cc1`: “inactive”.
As for `CN1CCN(Cc2c(O)ccc3cc(-c4ccccn4)c(=O)oc23)CC1`, the Potency result was “inactive”.
With `CCOc1cc(CNC(C)(C)CO)cc(Br)c1OCc1ccc(Cl)cc1Cl`, the Potency is 39.8 µM (active).
With `NC(=O)c1ccsc1NC(=O)COC(=O)CNC(=O)c1ccc(F)cc1`, the Potency entry is “inactive”.
Consider `COc1cc(C(=O)NCCc2csc(-c3ccc(Cl)cc3)n2)cc(OC)c1OC`, for which the Potency was 28.2 µM (active).
`COc1ccccc1-c1c(C#N)c(N)nc2c1CCC2`: the Potency result was “inactive”.
The same measure for `O=c1c2ccccc2sn1-c1ccccc1`: 28.2 µM (active); for `Cc1sc(NC(=O)c2ccccc2)c(C(c2ccc(Cl)cc2)N2CCN(CCO)CC2)c1C` (configuration not stated): 28.2 µM (active); for `O=C(NCc1ccc2c(c1)OCO2)c1nc(Cn2ccc([N+](=O)[O-])n2)no1`: “inactive”.
For the compound `COc1ccc(-c2cc(C(F)F)n3ncc(C(=O)Nc4cc(C)on4)c3n2)cc1`, the Potency result is “inactive”.
Turning to `O[C@@H]1[C@@H]2c3cc4c(cc3CN3CCC(=C[C@@H]1O)[C@H]23)OCO4`, the Potency is 6.31 µM (active).
Turning to `OCCCc1nc2n(n1)C(c1ccccc1Cl)C=C(c1cccs1)N2` (configuration not stated), the Potency result was “inactive”.
As for `O=C(COC(=O)c1cnc(Cl)c(Cl)c1)c1ccc(F)cc1`, the Potency entry is “inactive”.
On to `N=c1oc2ccccc2cc1-c1nc(-c2ccccc2)cs1`, for which the Potency entry is “inactive”.
In the case of `Nc1c(S(=O)(=O)c2ccccc2)c2nc3ccccc3nc2n1C1CC1`, the Potency result was “inactive”.
The same measure for `COc1ccccc1-n1c([S-])c(C(=O)Nc2ccccc2C(F)(F)F)[n+]2ccc(C(=O)NCCO)cc12`: “inactive”; for `COc1cccc(CNC(=O)Cc2csc(Nc3nc(S)nc4ccccc34)n2)c1`: “inactive”.
For the compound `CC(=O)N1CCCc2cc(S(=O)(=O)N3CCCC(C(=O)N4CCN(c5cccc(Cl)c5)CC4)C3)ccc21` (configuration not stated), the Potency was 39.8 µM (active).
On to `Cc1ccc2nc(N3CCN(C(=O)CCC(=O)O)CC3)nc(-c3ccccc3)c2c1`, for which the Potency result was “inactive”.
As to `O=C(NNC(=O)c1ccc(Cl)cc1Cl)c1cnccn1`, the Potency result is “inactive”.
As for `COc1ccc(Nc2ncc(F)c(N3CCOCC3)n2)cc1`, the Potency result is “inactive”.
On to `O=C(O)c1ccc(-c2ccc(/C=C3\NC(=O)N(Cc4ccc(Cl)cc4)C3=O)o2)cc1Cl`, for which the Potency entry is “inactive”.
Turning to `CCc1ccccc1S(=O)(=O)Cc1ccc(C(=O)NCCc2ccc(Cl)cc2)o1`, the Potency is 25.1 µM (active).
`CCOc1ccc(C2CC(c3c(O)oc4ccccc4c3=O)=NN2c2ccccc2)cc1OC` (configuration not stated): the Potency result is “inactive”.
For the compound `CCOC(=O)CNS(=O)(=O)c1ccc2c3c(cccc13)C(=O)N2CC`, the Potency result is “inactive”.
For `CC(C)OCCCn1c(-c2ccco2)nc2nc3ccccc3nc21`, the Potency result is “inactive”.
On to `Oc1ccc2nnc3c(Br)cnn3c2c1`, for which the Potency result was “inactive”.
With `COc1ccc(-c2sc(C(=O)c3ccc(Cl)cc3Cl)cc2CC(=O)O)cc1`, the Potency result was “inactive”.
On to `COc1ccc(-c2c(C)c3ccc(O)c(CN4CCN(C)CC4)c3oc2=O)cc1OC`, for which the Potency entry was “inactive”.
On to `Cc1ccc(S(=O)(=O)c2c(N)n(-c3ccccc3)c3nc4ccccc4nc23)cc1`, for which the Potency result was “inactive”.
The same measure for `CCO/C(O)=C(/Sc1nc(-c2ccccc2)cc(-c2ccccc2)c1C#N)C(C)=O`: “inactive”; for `CCOC(=O)c1cc([N+](=O)[O-])cc([N+](=O)[O-])c1Sc1[nH]cnc2ncnc1-2`: 29.9 µM (active); for `COc1ccc(CNC(=O)c2c(Nc3ccccc3C)sc(C(=O)c3ccccc3)c2N)cc1`: 35.5 µM (active).
For the compound `COC(=O)Cc1cc(=O)oc2cc(O)ccc12`, the Potency result was “inactive”.
Take `COc1ccc2cc(-c3nc(Cl)c4c5c(sc4n3)CCCC5)c(=O)oc2c1`: the Potency entry is “inactive”.
In the case of `CCOCCCNC(=O)CN1CCN(S(=O)(=O)c2ccc3c(c2)CCC3)CC1`, the Potency result is “inactive”.
Consider `COC(=O)CCS(=O)(=O)c1nc(-c2ccccc2)cc(C(F)(F)F)n1`, for which the Potency was 39.8 µM (active).

These data come from ChEMBL document CHEMBL1201862, “PubChem BioAssay data set” (2004).
